Whole data set: some 5,800 sequences, median “enrichment r” near 0.68, cut for the highest 2% near 11. For the sample, the highest values were picked, then their nearest neighbours and some sequences at random.
T1: UNK ZnF1-6 (called full-length) (human, UniProt Q9C0B0 30-357)
T1 sequence: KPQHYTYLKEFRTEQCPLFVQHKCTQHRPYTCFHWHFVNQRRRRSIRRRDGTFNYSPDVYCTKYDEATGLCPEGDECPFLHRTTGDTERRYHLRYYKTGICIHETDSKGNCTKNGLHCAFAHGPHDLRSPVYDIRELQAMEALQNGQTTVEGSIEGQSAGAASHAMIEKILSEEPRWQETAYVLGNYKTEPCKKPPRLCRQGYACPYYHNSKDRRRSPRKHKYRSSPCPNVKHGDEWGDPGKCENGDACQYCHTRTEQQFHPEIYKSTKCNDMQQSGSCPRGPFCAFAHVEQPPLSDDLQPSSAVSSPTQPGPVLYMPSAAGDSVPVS

B1: chr10:113908677:113908778:+|3pUTR|ENSG00000196865|unk|FALSE|bound_elsewhere (ssRNA)
RNA: GGGAGUUCUACAGUCCGACGAUCAGCUAUGCUCCUUACUUACUUCUUUUAUUAUAAACAAAUUCCUUUGCUUUGGCUGAUACUAGCUGAGUCAUUGAUCAUCAUUGGUACCAUGAUAUUGUAAUCUAUGCUGCUAUUUGGCACCAACAGAGGAUUGAGCAUCA
B2: chr5:113014749:113014850:+|3pUTR|ENSG00000172795|msi1|total|mutant (ssRNA)
RNA: GGGAGUUCUACAGUCCGACGAUCUAAAAAUCCUUUUUUACAGUGGUAUCCACAAAAUACUUCUCUGCUUAUAAAUGUUAUUGCCGAAAUCUUUAUUCUGUGCCGGCCGCCUAUUUAAUUGGGUUCCACUGAACCUCAUGGGACCAACAGAGGAUUGAGCAUCA
B3: chrX:51682015:51682831:-|CDS|ENSG00000283093|control|control|control (ssRNA)
RNA: GGGAGUUCUACAGUCCGACGAUCCAGUGCCCCCGGGUCCAAGUCGGGGUCGGGAGCCACGCGGCGGCCAAGAGGUGGCUGGGUAGGUGGCGACGGAAGCGCCGCUGGCGGCGGGUCCGGAAGGCGGGCCCCAGAGACCUGCUGCAACAGAGGAUUGAGCAUCA
B4: chr5:111496093:111496242:-|3pUTR|ENSG00000164211|unk|FALSE|unique (ssRNA)
RNA: GGGAGUUCUACAGUCCGACGAUCUUUACAUGUAUAGUUAAAUAUUAAAAUUCAUCUCUUGCAGUUCAAUAAAAGCUAUAGUAUAGAUUUUAUUUUUAAGAAGUUUAUAUAAUUCUUUUGUGAACCAAUAUGUAAAACUAGAAUCAACAGAGGAUUGAGCAUCA
B5: chr6:89631235:89631336:+|3pUTR|ENSG00000135299|msi1|FALSE|unique (ssRNA)
RNA: GGGAGUUCUACAGUCCGACGAUCUGAAGUUUGAAAGCUCAGAUUAAGCAAGCCAUGCCAAGAAACUGGACGAUGUGUAAGCCUAGACUCUAAAAUUCAAGAUGUGUGAAAUAAUAUAAGUCAAAAGCAAGAAAAACGUAAUCCCAACAGAGGAUUGAGCAUCA
B6: chr5:141515350:141515460:-|3pUTR|ENSG00000131504|msi1_unk|FALSE|overlapping (ssRNA)
RNA: GGGAGUUCUACAGUCCGACGAUCCUCAGCUUUCCAUCCCCAGCUAGGAAGAAAGAAUGGCACUCUUGGGCUUGGCCCAGAAUUAGAGUUAUUAGAGCAAGAGAGAGCUUAGGAAGCAUGAGGGCAACUAUAGUGAGGCCUUAUCAACAGAGGAUUGAGCAUCA
B7: chr6:96891104:96891324:-|CDS|ENSG00000123545|unk|FALSE|unique (ssRNA)
RNA: GGGAGUUCUACAGUCCGACGAUCUAAUCAUAAGCUUUUCCCAGAAACCUGGACUGCUGAGAAAAUAAUGCAGGAAUACCAGUUAGAACAGAAAGAUGUGAAUUCUCUUCUUAAAUAUUUUGUUACUUUUGAAGUCGAAAUCUUCAACAGAGGAUUGAGCAUCA
B8: chr6:39540002:39540221:-|CDS|ENSG00000164627|control|control|control (ssRNA)
RNA: GGGAGUUCUACAGUCCGACGAUCCCACUUGGCUGGCAUGGAUAGACGUGAAUUCAGACAGUCCCAGAGCCCACCCUUCCGCCUAGGAAACCCAGAAGAAGGUCAAAGAAUGCGACUAUCCUCAGCUCCCUCACAGGCCCAGGACAACAGAGGAUUGAGCAUCA
B9: ENSG00000156687:stop:overlap|stop_codon|ENSG00000156687|stop_codon|NA|stop_codon (ssRNA)
RNA: GGGAGUUCUACAGUCCGACGAUCACAUUUCAGAAUCCCAGCUUGAUGAAGCCGACUUCAACUACAGCAGGCAAAAUGGACUCUAGUCCACUUCCUCCCAUGAGACAGAGUGAUGGCCAGCUUGGGGACAUUUGCUUUAAAUGGCAACAGAGGAUUGAGCAUCA
B10: chr17:21001410:21001511:-|3pUTR|ENSG00000124422|msi1_unk|FALSE|overlapping (ssRNA)
RNA: GGGAGUUCUACAGUCCGACGAUCUAGUACAACUUUUAGACACAGAAAUCUGAAUGACAUAUAUUGUUCUGUGUCAAGAAACUUAGAUUUUUUUUUUAACUAUUUAAAAACGUGAAACCUAUUCUUAGCUCACAGGCCAUGGAGCAACAGAGGAUUGAGCAUCA
B11: chr7:127374855:127374969:-|CDS|ENSG00000048405|unk|FALSE|unique (ssRNA)
RNA: GGGAGUUCUACAGUCCGACGAUCCCUAGAAGCCAUAUAUCCAAGUGUGGACAAACGAGAAUAUAUUAUUAAGCUAGAACCCAUAGAAACUAAUCAAAAUGCAGUAUUUCAAUAUAUUUCGAGGACUGAUAAUCCUAUUGAAGUCAACAGAGGAUUGAGCAUCA
B12: chr3:120327094:120327202:-|3pUTR|ENSG00000163428|unk|FALSE|unique (ssRNA)
RNA: GGGAGUUCUACAGUCCGACGAUCGAAGAGAAGUCACCAAACACCUAGGGACAGUCCUAGGCCUAGAAAGCCCUUUAAAGUAAUAGUGAAUUGUUUUAAAAUUAAGUUAUUGAGUGGCCUACUGACUACCAUCCAAAAACCUUUCAACAGAGGAUUGAGCAUCA

What follows are binders tested against T1, UNK ZnF1-6 (called full-length) (assay: nsRBNS (natural sequence RNA bind-n-seq); RBNS binding buffer (assumed for nsRBNS): 25 mM Tris pH 7.5, 150 mM KCl, 3 mM MgCl2, 0.01% Triton X-100, 500 ug/ml BSA, 20 U/ml SUPERase-In, 4 C; UNK is unkempt and MSI1 is Musashi-1; names of the RNAs are library labels; protein concentration not given here; high values mean tight binding).

Binder | binding signal [enrichment R]
B1 | 3.85
B2 | 0.567
B3 | 6.11
B4 | 2.13
B5 | 0.227
B6 | 13.3
B7 | 0.645
B8 | 0.794
B9 | 0.56
B10 | 24.9
B11 | 18.1
B12 | 3.46
